To fix the notation:
B1: GGUGGAA (DNA:RNA)
RNA: GGGAGACCGGAAUUCAGAUUGUCCGGUGGAAUUAAAUCCCGUCGUAGCCACCA
DNA 1: CAATCTGAATTCCGGTCTCCC
DNA 2: TGGTGGCTACGACGGGATT
B2: UGGCGAC (DNA:RNA)
RNA: B1 RNA with G25U, U27G, G28C, A31C
DNA 1: CAATCTGAATTCCGGTCTCCC
DNA 2: TGGTGGCTACGACGGGATT
B3: CCGGGGC (DNA:RNA)
RNA: B1 RNA with G25C, G26C, U27G, A30G, A31C
DNA 1: CAATCTGAATTCCGGTCTCCC
DNA 2: TGGTGGCTACGACGGGATT
B4: ACUCUUG (DNA:RNA)
RNA: B1 RNA with G25A, G26C, G28C, G29U, A30U, A31G
DNA 1: CAATCTGAATTCCGGTCTCCC
DNA 2: TGGTGGCTACGACGGGATT
B5: GAGUGCG (DNA:RNA)
RNA: B1 RNA with G26A, U27G, G28U, A30C, A31G
DNA 1: CAATCTGAATTCCGGTCTCCC
DNA 2: TGGTGGCTACGACGGGATT
B6: UGCCUUA (DNA:RNA)
RNA: B1 RNA with G25U, U27C, G28C, G29U, A30U
DNA 1: CAATCTGAATTCCGGTCTCCC
DNA 2: TGGTGGCTACGACGGGATT
B7: UUUUCUC (DNA:RNA)
RNA: B1 RNA with G25U, G26U, G28U, G29C, A30U, A31C
DNA 1: CAATCTGAATTCCGGTCTCCC
DNA 2: TGGTGGCTACGACGGGATT
B8: UUGUCUC (DNA:RNA)
RNA: GGGAGACCGGAAUUCAGAUUGUCCUUGUCUCUUAAAUCCCGUCGUAGCCACCA
DNA 1: CAATCTGAATTCCGGTCTCCC
DNA 2: TGGTGGCTACGACGGGATT
B9: UUCAGGC (DNA:RNA)
RNA: B8 RNA with G27C, U28A, C29G, U30G
DNA 1: CAATCTGAATTCCGGTCTCCC
DNA 2: TGGTGGCTACGACGGGATT

Where a chain is given by its changes, count along the chain named. The full ranking holds about 16,000 sequences; the median of “ka relative to ugcaugu” is about 0.0091, and the highest 2% start at about 0.032. The entries come from a sample that favours the highest values as a whole.

The target of the assay is T1, RBFOX1 RRM (Homo sapiens, UniProt Q9NWB1 109-208).
T1 sequence: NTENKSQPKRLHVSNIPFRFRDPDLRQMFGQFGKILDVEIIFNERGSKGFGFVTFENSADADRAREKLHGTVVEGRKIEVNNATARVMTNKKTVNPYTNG
The assay is described as follows: EMSA; HiTS-Eq, 1 nM pool, 10 min; buffer printed only for the single-RNA assays: 10 mM Tris pH 7.5, 150 mM NaCl, 3.4 mM EDTA, 0.001% NP-40, 30 C. The note with it: tags: His6 N-terminal (pET28a); label: 5' 32P. Summed up:
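Purified wild-type or mutant RbFox RRM at increasing concentrations was equilibrated with 1 nM of 5′-radiolabelled RNA carrying 7 randomized nucleotides for 10 min in 50 µL. Unbound RNA was separated by 8% native PAGE and sequenced. Relative association constants came from read-count changes of each RNA species compared with the control reaction, normalised to the cognate motif.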
On the technique in general: Mobility shift assays separate free from complexed probe on a gel.
With B1, the binding signal is 0.00994 KA relative to UGCAUGU.

As for B2, the binding signal is 0.00695 KA relative to UGCAUGU.

On to B3, for which the binding signal is 0.0147 KA relative to UGCAUGU.

Consider B4, for which the binding signal was 0.0078 KA relative to UGCAUGU.

With B5, the binding signal was 0.0156 KA relative to UGCAUGU.

Regarding B6, the binding signal was 0.00671 KA relative to UGCAUGU.

In the case of B7, the binding signal was 0.0162 KA relative to UGCAUGU.

For the molecule B8, the binding signal was 0.0203 KA relative to UGCAUGU.

B9: the binding signal is 0.0127 KA relative to UGCAUGU.

For the origin of these results see article PMC9911399, “Two distinct binding modes provide the RNA-binding protein RbFox with extraordinary sequence specificity”.
